Source: PubChem (National Center for Advancing Translational Sciences (NCATS))
A selection: hits, their analogues and other compounds. The true share with any hit is near 5.2%.
Tau fibril FP = inhibitors of human tau fibril formation. Potency, µM (top dose mostly 57.7 µM), for the others: at the top dose activity, negative = inhibition, usual class: inhibitors. hit rate 0.39% among 280,000. P10636. K18 P301L tau heparin fibrillization, Alexa594 FP, 6 h; further: potency means the concentration at half of the fitted maximal effect; nearly all actives have a fitted effect of over 55% in size
Target sequence (P10636 561-689 P618L limits assumed): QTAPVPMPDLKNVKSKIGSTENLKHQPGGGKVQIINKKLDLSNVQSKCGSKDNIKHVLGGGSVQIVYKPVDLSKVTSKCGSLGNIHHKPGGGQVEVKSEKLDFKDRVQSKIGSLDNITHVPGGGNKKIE
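FP of Alexa 594-tau after heparin (20 uM) induction. Substrate: human K18 P301L, 15 uM unlabeled, 0.24 uM labeled. Buffer 100 mM sodium acetate pH 7. 6 hr, 37 C.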
Tau ThT inhib = blocks human tau fibril formation measured by thioflavin T; Potency, µM (series often up to 57.4 µM), without a hit: at the top dose activity, negative = inhibition, usual class: inhibitors; recombinant tau K18 P301L, heparin-induced fibrillization, ThT fluorescence; P10636; AID 1460; hit rate 2.1% among 270,000; further: potency means the concentration at half of the fitted maximal effect; nearly all actives have a fitted effect of over 55% in size
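Fibril formation assay: tau K18 P301L at 15 uM with trace Alexa 594 label, heparin inducer 20 uM, pH 7 sodium acetate buffer, 37 C for 6 hr; endpoint ThT signal.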
Tau fluor cs = counter-screen for tau fibril formation inhibitors; hit rate 0.93% among 280,000; tau K18 P301L (four-repeat tau fragment) Alexa594 fluorescence, heparin fibrillization; AID 1463; Potency, µM (series often up to 57.7 µM), for the others: at the highest dose activity change, negative = decrease; further: potency means the concentration at half of the fitted maximal effect; nearly all actives have a fitted effect of over 55% in size
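Human K18 P301L tau (15 uM unlabeled plus 0.24 uM Alexa 594-labeled, final) in 100 mM sodium acetate pH 7 was mixed with compound and 20 uM heparin and incubated 6 hr at 37 C.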
Coupling enz = coupling enzyme interference in Giardia aldolase counter-screen. coupling enzyme system counterscreen, AmpLite Red fluorescence. activity change, negative = inhibition, % at 58.2 µM, hits read low. hit rate 0.67% among 290,000. AID 2472; in the data active means activity change below about -30%
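Final compound at 57.5 uM, incubated 10 min at RT with coupling enzyme reagent (glyceraldehyde-3-phosphate), then 20 min with substrate and AmpLite Red detection. Fluorescence read at 525/598 nm; tests interference with the coupling assay, not aldolase inhibition.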
Sfp PPTase inh = inhibitors of Bacillus subtilis Sfp phosphopantetheinyl transferase | Q9F4F7 | Biochemical Sfp PPTase activity, qHTS | Potency, µM, inactives show largest response in the series, negative = inhibition, most hits filed as inhibitors | hit rate 3.5% among 310,000 | AID 1490;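 further: the enzyme is Sfp with the accession as filed and its product quenches rhodamine fluorescence; potency means the concentration at half of the fitted maximal effect; 0% = enzyme reaction without inhibitor and -100% = no enzyme wells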
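Buffer: 50 mM Hepes-Na pH 7.6, 10 mM MgCl2, 0.01% Nonidet P-40, 0.01% BSA. Enzyme 15 nM, pre-exposed to compound 15 min; substrates then added and fluorescence change tracked over 30 min.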
* hit, by the source's call; [ ] = dose if it differs, or a comment. Unless noted, the call rests on the fitted dose curve; in most records, active means well fitted curve in the direction sought with a large enough effect; inconclusive means small, poorly fitted or top-dose-only effect, or another doubt; inactive means no such curve, though single readings can be large; an effect the other way counts as inactive or inconclusive. Unless noted, on the % scale 0 is the no-effect control and ±100 the full control effect.

How did CCOCCCNC(=S)NCCCNc1nc2c(C)cc(C)cc2cc1C#N do in these assays?
Tau fibril FP: 2.0%; Tau ThT inhib: inconclusive; Tau fluor cs: -23.7%; Coupling enz: -6.2; Sfp PPTase inh: inconclusive

What do the screens show for `CCc1nn(CC(=O)NCc2ccc(OC)cc2OC)c(=O)c2cc3c(OC)cccc3n12`?
Tau fibril FP: 2.5%; Tau ThT inhib: 5.6%; Tau fluor cs: 3.9%

Results for NCC(O)C1CCCCCCC1 (stereo not drawn) ?
Tau fibril FP: 4.6%; Tau ThT inhib: -16.1%; Tau fluor cs: inconclusive

How did O=C1NC(c2cccs2)Nc2sc3c(c21)CCCC3 (stereo not drawn) do in these assays?
Tau fibril FP: inconclusive; Tau ThT inhib: 2.51µM*; Tau fluor cs: inconclusive; Coupling enz: -8.9; Sfp PPTase inh: 44.7µM*

How did Cc1cccc(NC(=S)N=Nc2c(O)n(CN3CCOCC3)c3ccccc23)c1C do in these assays?
Tau fibril FP: -4.6%; Tau ThT inhib: inconclusive; Tau fluor cs: 11.2µM*[quencher]; Coupling enz: -2.0; Sfp PPTase inh: 13.4%

What do the screens show for `COc1ccc(NC(=O)CSc2nc(N)c(C(=O)Nc3ccc(N(C)C)cc3)s2)cc1`?
Tau fibril FP: 14.7%; Tau ThT inhib: 2.51µM*; Tau fluor cs: inconclusive; Coupling enz: 1.1; Sfp PPTase inh: -9.9%

What do the screens show for `COc1ccc(-c2cc(C(F)(F)F)nc(SCCC(=O)Nc3ccc(NC(C)=O)cc3)n2)cc1`?
Tau fibril FP: inconclusive; Tau ThT inhib: 1.2%; Tau fluor cs: inconclusive

Results for O=C(O)c1ccc(Nc2nc(-c3cc4ccccc4oc3=O)cs2)cc1O ?
Tau fibril FP: 0.6%; Tau ThT inhib: 7.94µM*; Tau fluor cs: inconclusive; Coupling enz: 4.0; Sfp PPTase inh: 35.5µM*

Results for CCOC(=O)NC1(NC2CCCCC2)Oc2ccccc2O1 ?
Tau fibril FP: 0.0%; Tau ThT inhib: inconclusive; Tau fluor cs: -16.0%; Coupling enz: -6.3; Sfp PPTase inh: 56.2µM*

What do the screens show for `Cc1ccc(CNC(=O)C2CCN(S(=O)(=O)c3cc(-c4noc(C)n4)ccc3C)CC2)cc1`?
Tau fibril FP: -4.9%; Tau ThT inhib: 4.6%; Tau fluor cs: -12.1%

Results for Nc1nc(SCC(=O)c2ccc([N+](=O)[O-])cc2)n[nH]1 ?
Tau fibril FP: 1.7%; Tau ThT inhib: -2.4%; Tau fluor cs: -3.3%; Coupling enz: -6.0; Sfp PPTase inh: 31.6µM*

What do the screens show for `O=C(NC1CCCCC1)c1sc(=S)n2c1[nH]c(=O)c1ccccc12`?
Tau fibril FP: 12.4%; Tau ThT inhib: 14.1µM*; Tau fluor cs: inconclusive; Coupling enz: 3.4; Sfp PPTase inh: -76.8%

Results for c1ccc(-c2nc(-c3ccncc3)n[nH]2)nc1 ?
Tau fibril FP: -5.6%; Tau ThT inhib: -13.3%; Tau fluor cs: -14.8%; Coupling enz: 2.0; Sfp PPTase inh: 14.1µM*

Results for CC(C)C1COc2cc3oc(=O)ccc3cc2O1 (stereo not drawn) ?
Tau fibril FP: 0.6%; Tau ThT inhib: -13.4%; Tau fluor cs: -15.9%; Coupling enz: -0.7; Sfp PPTase inh: 7.6%

How did COc1ccc(N(C(C)=O)S(=O)(=O)c2cc(OC)ccc2OC)cc1 do in these assays?
Tau fibril FP: -0.3%; Tau ThT inhib: -6.9%; Tau fluor cs: -4.4%; Coupling enz: 2.2; Sfp PPTase inh: 14.6%

How did O=[N+]([O-])c1ccc(N=Nc2ccc(O)cc2O)cc1 do in these assays?
Tau fibril FP: -12.9%; Tau ThT inhib: 2.51µM*; Tau fluor cs: 14.1µM*[quencher]; Coupling enz: 2.5; Sfp PPTase inh: -9.6%

What do the screens show for `COc1cc2nc(NC(=O)c3ccc(S(=O)(=O)N4CCOCC4)cc3)sc2cc1OC`?
Tau fibril FP: 2.4%; Tau ThT inhib: -12.1%; Tau fluor cs: -14.3%

Results for O=C(NCc1ccccn1)c1cc(-c2ccccc2)nc2ccccc12 ?
Tau fibril FP: -2.1%; Tau ThT inhib: -3.0%; Tau fluor cs: -0.1%; Coupling enz: 2.0; Sfp PPTase inh: 5.6%

How did O=C1c2ccccc2C(=O)c2c1ccc1c(=O)n(C3CCCCC3)[nH]c21 do in these assays?
Tau fibril FP: 10.4%; Tau ThT inhib: inconclusive; Tau fluor cs: inconclusive; Coupling enz: -25.1; Sfp PPTase inh: -12.2%

What do the screens show for `[N-]=C=C1C(=O)NC(=O)C([n+]2ccc(-c3ccncc3)cc2)C1c1ccccc1C(F)(F)F` (stereo not drawn)?
Tau fibril FP: 4.8%[0.0958 µM]; Tau fluor cs: 4.5%[0.0958 µM]; Coupling enz: -64.7*; Sfp PPTase inh: 50.1µM*
